SMILES strings stand for the structures. The whole screen tested about 310,000 compounds, of which about 14,000 (4.5%) showed an effect of 50% or more. Effects have a minus sign here. The sample as a whole holds a higher share of strong results than the screen did.
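Also: peak tail current of the secondary pulse compared with the same well before compound.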

Chain of human ether-à-go-go-related gene (hERG) potassium channel (Q12809 whole entry, looked up): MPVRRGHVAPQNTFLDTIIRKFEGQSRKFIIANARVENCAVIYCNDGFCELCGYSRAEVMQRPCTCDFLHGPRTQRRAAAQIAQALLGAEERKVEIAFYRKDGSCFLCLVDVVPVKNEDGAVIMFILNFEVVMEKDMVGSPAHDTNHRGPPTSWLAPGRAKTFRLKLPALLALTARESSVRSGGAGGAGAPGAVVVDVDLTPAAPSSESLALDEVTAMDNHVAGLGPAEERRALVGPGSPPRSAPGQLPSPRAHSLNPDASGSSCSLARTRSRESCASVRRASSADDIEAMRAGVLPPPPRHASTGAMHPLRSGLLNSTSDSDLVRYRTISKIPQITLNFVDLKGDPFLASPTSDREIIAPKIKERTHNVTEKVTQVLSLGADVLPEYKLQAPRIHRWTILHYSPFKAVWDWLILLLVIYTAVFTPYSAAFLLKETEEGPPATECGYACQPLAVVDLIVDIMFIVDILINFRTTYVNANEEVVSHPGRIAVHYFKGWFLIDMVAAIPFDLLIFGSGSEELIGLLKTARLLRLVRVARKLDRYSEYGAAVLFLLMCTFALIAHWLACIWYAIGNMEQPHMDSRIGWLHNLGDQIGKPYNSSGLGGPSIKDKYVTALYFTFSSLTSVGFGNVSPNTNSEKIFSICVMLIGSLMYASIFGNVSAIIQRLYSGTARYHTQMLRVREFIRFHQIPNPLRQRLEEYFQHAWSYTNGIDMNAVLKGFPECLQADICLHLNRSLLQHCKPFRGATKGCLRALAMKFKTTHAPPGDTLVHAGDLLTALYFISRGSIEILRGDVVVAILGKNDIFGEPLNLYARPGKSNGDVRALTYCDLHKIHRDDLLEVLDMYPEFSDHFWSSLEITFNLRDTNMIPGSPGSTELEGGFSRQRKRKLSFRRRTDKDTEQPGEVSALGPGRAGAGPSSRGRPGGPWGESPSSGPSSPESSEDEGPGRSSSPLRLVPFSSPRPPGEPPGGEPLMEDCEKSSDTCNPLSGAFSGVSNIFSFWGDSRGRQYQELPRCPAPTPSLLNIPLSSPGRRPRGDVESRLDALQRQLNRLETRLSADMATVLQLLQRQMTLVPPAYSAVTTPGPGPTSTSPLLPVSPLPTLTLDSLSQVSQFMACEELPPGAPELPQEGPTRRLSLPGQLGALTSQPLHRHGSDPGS

This experiment addresses human ether-à-go-go-related gene (hERG) potassium channel (human, UniProt Q12809). Nature of the experiment: primary screen, population patch clamp on CHO cells stably expressing hERG; higher = less effect of the substance.
As to `Cc1c(CN2CCN(C)C(CCO)C2)[nH]c2c(Cl)cccc12` (stereo not drawn), the “hERG current change (%, negative = inhibition) at 10uM” value was -42%. Under `C[C@@H](O)c1nc2ccccc2n1N` stands 9.12%; under `COc1ccc(N2CCN(c3nc(Cl)nc(Nc4ccc(F)cc4)n3)CC2)cc1`, 7.8%. Under `CC1CCN(S(=O)(=O)c2ccc3[nH]c(=O)ccc3c2)CC1` stands -5.5%; under `O=C(N/N=C/c1ccccc1O)C1CC(=O)N(c2ccc(Cl)cc2)C1` (stereo not drawn), 8.21%; under `O=C(O)c1ccc(Nc2nc(-c3cccnc3)cs2)cc1O`, 9.69%. Regarding `CC(C)NC(=O)CN1CCN(Cc2nc(-c3cccs3)no2)CC1`, the “hERG current change (%, negative = inhibition) at 10uM” value is reported as 19.9%. Then `N#Cc1c(-c2ccccc2)cc(-c2ccccc2)nc1SCCC(=O)O`, with 18.4%; and `COc1cc(CN2CCN(c3cc(C)ccc3C)CC2)cc([N+](=O)[O-])c1O`, with 7.26%; and `Cc1ccc(-n2cc(CNCCCn3cccn3)c(-c3cccc(C)c3)n2)cc1`, with -71.6%. For the molecule `Cc1[nH]n(-c2ccccc2)c(=O)c1N=Nc1cccc(C(=O)O)c1`, the “hERG current change (%, negative = inhibition) at 10uM” value is listed as 23.1%.

With `CCN(CC(=O)NCc1ccc(Cl)cc1)C(=O)CCC(=O)c1ccc(C)cc1`, the “hERG current change (%, negative = inhibition) at 10uM” value is recorded as -66.5%. Then `CC1CCN(CCCCOc2ccccc2-c2ccccc2)CC1.O=C(O)C(=O)O`, with -72.6%. Then `Cc1ccc(NC(=O)N(C2=NCC(C)S2)c2ccccc2)cc1` (stereo not drawn), with 16.3%; and `Cl.NCCNc1ccc([N+](=O)[O-])cc1`, with -6.16%; and `Cc1ccc2c(c1)N(CC(=O)NCc1cccs1)C(=O)CO2`, with 5.4%.

Take `CCN(C(=O)COC(=O)c1ccc(C)c(S(=O)(=O)N2CCCCC2)c1)C1CCS(=O)(=O)C1` (stereo not drawn): the “hERG current change (%, negative = inhibition) at 10uM” value is -66.5%.

Regarding `COc1ccc(CNCC(O)(c2ccc(F)cc2)c2ccc(F)cc2)cc1OC`, the “hERG current change (%, negative = inhibition) at 10uM” value is recorded as -62.1%.

On to `OC1CCN(C(c2ccc3ncccc3c2)c2nnnn2C2CCCCC2)CC1` (stereo not drawn), for which the “hERG current change (%, negative = inhibition) at 10uM” value is recorded as -31.8%. Then `COc1ccc([N+](=O)[O-])cc1N(CC(O)CN1CCCCC1)S(=O)(=O)c1ccccc1` (stereo not drawn), with -11.2%; and `COc1cccc(CNC(=O)CCC2CCCN(C(=O)c3cc(C)[nH]n3)C2)c1` (stereo not drawn), with 31.9%; and `Cc1nc(Cl)c(C(=O)Nc2cccc(F)c2)c(C)c1Cl`, with -5.95%. Then `COc1ccc(CNCC(O)(c2ccc(Cl)cc2)c2ccc(Cl)cc2)cc1OC`, with -30.9%.

As for `Cc1cc(NC(=O)CCC(=O)N(Cc2ccccc2)C2(C(=O)NC3CCCCC3)CCCC2)no1`, the “hERG current change (%, negative = inhibition) at 10uM” value amounted to 21.1%.

Regarding `O=C(CN1CCCCC1)N/N=C/c1ccc(Cl)cc1Cl`, the “hERG current change (%, negative = inhibition) at 10uM” value is given as -39.1%. Under `Cc1ccc(C)c(OCc2cc(C(=O)N3CCN(c4ccccc4)CC3)no2)c1` stands -31.4%; under `O=C(NC1CCS(=O)(=O)C1)N1CCCCC1` (stereo not drawn), 13.2%; under `CC1(C)Cc2c(cnn2-c2cccc(F)c2)C(NC(=O)c2csnn2)C1` (stereo not drawn), -78.3%. Then `CC(C)CC(=O)O/N=C1\C(=O)N(Cc2ccc(Cl)cc2)c2ccc([N+](=O)[O-])cc21`, with -36.1%. With `Cc1cc(C)c(C)c(S(=O)(=O)N2CCN(c3ncnc4ccccc34)CC2)c1C`, the “hERG current change (%, negative = inhibition) at 10uM” value was found to be -4.67%. Then `O=C(CCCNC(=O)c1ccc(Cl)cc1)Nc1cccc(S(=O)(=O)N2CCCCC2)c1`, with -20.2%; and `Cc1ccc2nc(-c3ccc(-c4cccc(Cl)c4)cc3)c(NCc3ccccc3)n2c1.O=C(O)C(F)(F)F`, with -1.52%. Then `Cc1nn(-c2ccccc2)c(N)c1Sc1ccccc1[N+](=O)[O-]`, with -26.7%. Under `O=[N+]([O-])c1ccccc1CSc1nnc2ccccn12` stands -0.991%; under `COc1ccc(CCN(C)C(=O)c2cc(-c3ccc(C)cc3)nc3ccccc23)cc1OC`, -26.7%; under `CCOC(=O)Cn1nc(C)cc1NC(=O)c1cccnc1`, 10%.

With `Cc1cccc(NC(=S)Nc2ccc3cn[nH]c3c2)c1`, the “hERG current change (%, negative = inhibition) at 10uM” value is 1.96%.

As to `CC(C)c1ccc(NC(=O)c2ccc(Br)o2)cc1`, the “hERG current change (%, negative = inhibition) at 10uM” value stood at 3.82%.

`COc1ccc(OC)c(C(=O)NC(CC(N)=O)c2ccc(N3CCC(Cc4ccccc4)CC3)c([N+](=O)[O-])c2)c1` (stereo not drawn): the “hERG current change (%, negative = inhibition) at 10uM” value was -5.07%. Then `COc1cc(OC)c(OC)cc1/C=C(\C#N)C(=O)NCc1cccs1`, with 20.6%. Turning to `CCN(CC)CCn1c2c(c(SCC(=O)Nc3nc(C)cs3)nc1=O)CCC2`, the “hERG current change (%, negative = inhibition) at 10uM” value is -48.7%. Under `COc1ccc(C2(C)NC(=O)N(CC(=O)Nc3ccc(S(=O)(=O)N4CCCC4)cc3)C2=O)cc1` (stereo not drawn) stands -2.91%; under `CC1(c2ccccc2)NC(=O)N(CC(=O)Nc2cc3c(cc2Br)OCCO3)C1=O` (stereo not drawn), -8.6%. For the molecule `Cl.Fc1ccc(Nc2nc(N3CCOCC3)nc(N3CCOCC3)n2)cc1`, the “hERG current change (%, negative = inhibition) at 10uM” value is on record as 4.26%. Under `O=C(CSc1cccc2cccnc12)N1CCCC1` stands 12%.

Source of the values: PMC4336329 (PLoS ONE, 2015).
